# Results as given in PubChem BioAssay AID1159580 (chemical genetic matrix, 2015).
# Out of some 5,500 compounds screened, about 2,000 (36%) were called active. Roughly 18% stayed inconclusive and do not appear here. The list shows a part of the results. Unmarked numbers belong to inactive results. Cut-off read from the data, not from the text of the source: active = normalized growth mostly below about 0.91 (no sharp cut-off); inconclusive = no clear call, values can overlap the other calls; inactive = mostly above about 0.92.
# Experiment: chemical genetic growth profiling, strain panel (AID 1159580);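 note: tested at 20 µM; growth read once vehicle control cultures reached saturation at 30 °C; 1 = growth at the plate median or of vehicle wells; lower values mean less growth of the strain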
# Settings: S. cerevisiae deletion strains, growth OD
structure (smiles),measurement,setting,value
NC(=S)N/N=C1/CCCc2ccccc21,normalized growth,"locus YAR019C, strain CDC15, hits give low values",0.923
same,normalized growth,"locus YBL105C, strain PKC1, hits give low values",0.944
same,normalized growth,"locus YBR135W, strain CKS1, hits give low values",0.939
same,normalized growth,"locus YBR136W, strain MEC1, hits give low values",0.909
same,normalized growth,"locus YBR160W, strain CDC28, hits give low values",0.905
same,normalized growth,"locus YDL017W, strain CDC7, hits give low values",0.921
same,normalized growth,"locus YDL028C, strain MPS1, hits give low values",0.924
same,normalized growth,"locus YDL101C, strain DUN1, hits give low values",0.921
same,normalized growth,"locus YDL108W, strain KIN28, hits give low values",0.906
same,normalized growth,"locus YDL214C, strain PRR2, hits give low values",0.805
same,normalized growth,"locus YDR052C, strain DBF4, hits give low values",0.884 (active)
same,normalized growth,"locus YDR054C, strain cdc34, hits give low values",0.885
same,normalized growth,"locus YDR226W, strain ADK1, hits give low values",0.866 (active)
same,normalized growth,"locus YDR477W, strain SNF1, hits give low values",0.748
same,normalized growth,"locus YER123W, strain YCK3, hits give low values",0.891
same,normalized growth,"locus YER133W, strain GLC7, hits give low values",0.802
same,normalized growth,"locus YFL009W, strain cdc4, hits give low values",0.92
same,normalized growth,"locus YFL029C, strain CAK1, hits give low values",0.921
same,normalized growth,"locus YFR003C, strain YPI1, hits give low values",0.913
same,normalized growth,"locus YFR019W, strain FAB1, hits give low values",0.925
same,normalized growth,"locus YFR028C, strain CDC14, hits give low values",0.834 (active)
same,normalized growth,"locus YGR040W, strain KSS1, hits give low values",0.805
same,normalized growth,"locus YGR052W, strain FMP48, hits give low values",0.746
same,normalized growth,"locus YGR092W, strain DBF2, hits give low values",0.814
same,normalized growth,"locus YHR030C, strain SLT2, hits give low values",0.805 (active)
same,normalized growth,"locus YHR079C, strain IRE1, hits give low values",0.954
same,normalized growth,"locus YHR082C, strain KSP1, hits give low values",0.935
same,normalized growth,"locus YHR205W, strain SCH9, hits give low values",0.993
same,normalized growth,"locus YIL147C, strain SLN1, hits give low values",0.91
same,normalized growth,"locus YJL095W, strain BCK1, hits give low values",0.934
same,normalized growth,"locus YJL128C, strain PBS2, hits give low values",0.966
same,normalized growth,"locus YJL157C, strain FAR1, hits give low values",0.749
same,normalized growth,"locus YJR016C, strain ILV3, hits give low values",0.896 (active)
same,normalized growth,"locus YJR066W, strain TOR1 (second series), hits give low values",0.824
same,normalized growth,"locus YJR066W, strain TOR1, hits give low values",0.765
same,normalized growth,"locus YKL048C, strain ELM1, hits give low values",0.781 (active)
same,normalized growth,"locus YKL067W, strain YNK1, hits give low values",0.796
same,normalized growth,"locus YKL101W, strain HSL1, hits give low values",0.822
same,normalized growth,"locus YKL193C, strain SDS22, hits give low values",0.922
same,normalized growth,"locus YKL203C, strain TOR2, hits give low values",0.589 (active)
same,normalized growth,"locus YLR113W, strain HOG1, hits give low values",1
same,normalized growth,"locus YLR133W, strain CKI1, hits give low values",0.796
same,normalized growth,"locus YLR403W, strain SFP1, hits give low values",0.659 (active)
same,normalized growth,"locus YML070W, strain DAK1, hits give low values",0.914
same,normalized growth,"locus YMR001C, strain CDC5, hits give low values",0.939
same,normalized growth,"locus YMR205C, strain PFK2 (second series), hits give low values",0.759
same,normalized growth,"locus YNL006W, strain LST8, hits give low values",0.978
same,normalized growth,"locus YNL020C, strain ARK1, hits give low values",0.802
same,normalized growth,"locus YNL161W, strain CBK1, hits give low values",0.955
same,normalized growth,"locus YNL183C, strain NPR1, hits give low values",0.735
same,normalized growth,"locus YNL207W, strain RIO2, hits give low values",0.858 (active)
same,normalized growth,"locus YNL222W, strain SSU72, hits give low values",0.956
same,normalized growth,"locus YNL307C, strain MCK1 (second series), hits give low values",0.695
same,normalized growth,"locus YOL078W, strain AVO1, hits give low values",0.925
same,normalized growth,"locus YOL136C, strain PFK27, hits give low values",0.922
same,normalized growth,"locus YOR061W, strain CKA2, hits give low values",0.902
same,normalized growth,"locus YOR119C, strain RIO1, hits give low values",0.573 (active)
same,normalized growth,"locus YOR231W, strain MKK1, hits give low values",0.912
same,normalized growth,"locus YOR329C, strain SCD5, hits give low values",0.965
same,normalized growth,"locus YPL031C, strain PHO85, hits give low values",0.788
same,normalized growth,"locus YPL153C, strain RAD53, hits give low values",0.837
same,normalized growth,"locus YPL204W, strain HRR25, hits give low values",0.872
same,normalized growth,"locus YPL209C, strain IPL1, hits give low values",0.934
same,normalized growth,"locus YPL256C, strain CLN2, hits give low values",0.999
same,normalized growth,"locus YPR025C, strain CCL1, hits give low values",0.937
same,normalized growth,"locus YPR106W, strain ISR1, hits give low values",0.913
same,normalized growth,"locus YPR111W, strain DBF20, hits give low values",0.874
same,normalized growth,"strain NNK1, hits give low values",0.908
same,normalized growth,"strain TSCII, hits give low values",0.93
